From PubChem BioAssay
IL2 activator: qHTS of IL-2 Activators | IL-2 activation reporter assay, cell-based qHTS; stimulated with anti-CD3/CD4/CD28 beads; in transgenic mouse T cells | activation, % (series mostly up to about 46 µM) | hit rate 0.065% among 360,000; in the data active means activation above about 50%; inconclusive means mostly about 30% to 49%
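First, unstimulated transgenic mouse T cells were exposed to compound for 60 min. Next, anti-CD3/anti-CD4-coated beads with anti-CD28 were added. Finally, after 18 h at 37 degrees C, EGFP and DsRed were imaged.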
ClpP mod: qHTS Assay for Activators of ClpP | hit rate 1.9% among 340,000 | purified B. subtilis ClpP, FRET peptide cleavage, 20 min | AID 651965, 2013 | Potency, µM (doses to about 57.5 µM); active means well fitted falling curve with a large enough effect; inconclusive means small, poorly fitted or top-dose-only effect; inactive means no such curve, though single readings can be large or run the other way; further: the source files actives as falling curves though it sought activators and does not explain the sign; nearly all actives have a fitted effect of over 65% in size
Target sequence (P80244 whole entry, looked up): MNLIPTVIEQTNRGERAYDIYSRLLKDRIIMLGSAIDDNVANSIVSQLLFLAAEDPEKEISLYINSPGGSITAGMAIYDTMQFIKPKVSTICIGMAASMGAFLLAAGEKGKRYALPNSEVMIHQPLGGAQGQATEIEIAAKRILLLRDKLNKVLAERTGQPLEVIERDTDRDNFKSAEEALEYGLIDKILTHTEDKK
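Purified B. subtilis ClpP, 10 microg/mL final in Tris/HCl pH8 with KCl, BSA, glycerol and Tween-20, cleaved an Abz/nitrotyrosine-quenched decapeptide. Fluorescence (ex 320, em 430) was read at 0 and 20 min at room temperature. Delta was normalized to 5.8 microM ADEP and DMSO/no-enzyme controls.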
PKM2 act: qHTS Assay for Activators of Human Muscle isoform 2 Pyruvate Kinase; Pyruvate kinase PKM (Homo sapiens), P14618; purified PKM2, Kinase-Glo ATP luminescence, activation; response scale: 0% is enzyme alone, no compound; Potency, µM (doses to about 57.5 µM), usual class: activators; hit rate 0.34% among 260,000; AID 1631, 2009; further: nearly all actives have a fitted effect of over 55% in size
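Kinase-Glo luminescence reports ATP generated from ADP (0.1 mM) and PEP (0.5 mM) by purified hPK-M2 after 1 h at room temperature, pH 7.2 imidazole buffer; intermediate enzyme activity allows detecting inhibitors and activators.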
NPSR antag: qHTS Assay for Antagonists of the Neuropeptide S Receptor: cAMP Signal Transduction | Q6W5P4 | CHO-NPSR cells, cAMP TR-FRET, antagonist mode | Potency, µM (highest dose often 38.3 µM), hits mostly inhibitors | hit rate 1% among 220,000 | AID 1461, 2008; further: nearly all actives have a fitted effect of over 50% in size
Target sequence (Q6W5P4 whole entry, looked up): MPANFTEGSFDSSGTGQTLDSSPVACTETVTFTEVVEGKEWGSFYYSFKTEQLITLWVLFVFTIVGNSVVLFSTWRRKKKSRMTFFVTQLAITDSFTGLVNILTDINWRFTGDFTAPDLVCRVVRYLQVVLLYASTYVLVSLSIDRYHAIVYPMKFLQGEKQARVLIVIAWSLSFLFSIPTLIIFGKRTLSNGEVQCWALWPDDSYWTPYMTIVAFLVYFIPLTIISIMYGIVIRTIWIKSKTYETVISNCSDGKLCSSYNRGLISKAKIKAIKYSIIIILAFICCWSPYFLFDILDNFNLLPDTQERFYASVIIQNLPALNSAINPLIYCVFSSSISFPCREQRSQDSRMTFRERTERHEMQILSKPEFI
A number is an active result; [ ] = dose if it differs, or a comment. Shown are actives, neighbours in structure and some others; about 2% of the full set was active somewhere. Unless noted, the call rests on the fitted dose curve; in most records, active means well fitted curve in the direction sought with a large enough effect; inconclusive means small, poorly fitted or top-dose-only effect, or another doubt; inactive means no such curve, though single readings can be large; an effect the other way counts as inactive or inconclusive.

Results for COc1cc2c(C#N)c(N3CCOCC3)nc(N)c2c(N)n1 ?
IL2 activator: inactive; ClpP mod: 16µM; PKM2 act: inactive; NPSR antag: inactive

Results for N#Cc1c(-c2ccc(Cl)cc2)ccn2nc(CCC(=O)O)nc12 ?
IL2 activator: inactive; ClpP mod: 25.1µM; PKM2 act: inactive; NPSR antag: inactive

What do the screens show for `COc1cc(-c2nc(-c3ccccc3)c(-c3cccs3)[nH]2)cc(OC)c1OC`?
IL2 activator: inactive; ClpP mod: 31.6µM; PKM2 act: inactive; NPSR antag: inconclusive

Results for CC(=O)NCC(=O)OCC(=O)c1ccc2ccccc2c1 ?
IL2 activator: inactive; ClpP mod: 28.2µM; PKM2 act: inactive; NPSR antag: inactive

How did COCc1cc(C)nc(N2CCNCC2)c1C#N do in these assays?
IL2 activator: inactive; ClpP mod: 15.8µM; PKM2 act: inactive; NPSR antag: inactive

How did Cc1cc(C)c(S(=O)(=O)ON2C(=O)c3ccccc3C2=O)cc1C do in these assays?
IL2 activator: inactive; ClpP mod: 8.91µM; PKM2 act: inactive; NPSR antag: inactive

How did CC(=O)c1sc(NC(=O)c2ccc(Cn3cc(Br)cn3)o2)nc1C do in these assays?
IL2 activator: inactive; ClpP mod: inactive; PKM2 act: 11µM; NPSR antag: inactive

Results for Cn1cc(CCCC(=O)NCc2ccccc2)c2ccccc21 ?
IL2 activator: inactive

What do the screens show for `Cc1ccc(S(=O)(=O)N2CCCN(S(=O)(=O)c3ccc4c(c3)OCCO4)CC2)cc1`?
IL2 activator: inactive; ClpP mod: inactive; PKM2 act: 0.35µM; NPSR antag: inconclusive

Results for CS(=O)(=O)N(CCC#N)Cc1ccc(C=O)o1 ?
IL2 activator: inactive; PKM2 act: inactive; NPSR antag: inactive

How did CCC(C)C(NC(=O)c1ccc(Cl)cc1Cl)C(=O)O (stereo unspecified) do in these assays?
IL2 activator: inactive; ClpP mod: inactive; PKM2 act: inactive; NPSR antag: inactive

What do the screens show for `O=C1C=C(NC2CC2)C2(CCCCC2)O1`?
IL2 activator: inactive; ClpP mod: 13µM; PKM2 act: inactive; NPSR antag: inactive

What do the screens show for `Cc1c(-c2ccccc2)[n+](=O)c(-c2ccco2)c(C)n1[O-]`?
IL2 activator: inactive; ClpP mod: 28.2µM; PKM2 act: inactive; NPSR antag: inactive

What do the screens show for `O=c1c2ccccc2sn1-c1nccs1`?
IL2 activator: inactive; PKM2 act: inactive; NPSR antag: inactive

Results for N#CCCN1CCN(S(=O)(=O)c2ccc3c(c2)OCCCO3)CC1 ?
IL2 activator: inactive; ClpP mod: inactive; PKM2 act: inconclusive; NPSR antag: inactive

How did COc1cccc(-c2c(-c3ccccc3OC)ncn2Cc2cccc(-c3ccccc3)c2)c1 do in these assays?
IL2 activator: inactive; ClpP mod: 28µM

How did CCN(CC)CCNC(=O)c1ccccc1N do in these assays?
IL2 activator: inactive; ClpP mod: 10µM; PKM2 act: inactive; NPSR antag: inactive

How did COc1ccc(CN2CCN(c3cc(C)nc4c5c(C)cc(C)nc5nn34)CC2)cc1F do in these assays?
IL2 activator: inactive; ClpP mod: 11µM; PKM2 act: inactive; NPSR antag: inactive

How did O=C(O)CCN1C(=O)/C(=C\c2ccc(-c3nc4ccccc4s3)o2)SC1=S do in these assays?
IL2 activator: inactive; ClpP mod: inactive; PKM2 act: inactive; NPSR antag: 12.6µM

Results for OCCCNc1nc(-c2ccc(Br)cc2)nnc1-c1ccc(Cl)cc1 ?
IL2 activator: inactive; ClpP mod: inactive; PKM2 act: inactive; NPSR antag: inactive

How did O=c1cc(CCl)[nH]c2nc3ccccc3n12 do in these assays?
IL2 activator: inactive; ClpP mod: inactive; PKM2 act: inactive; NPSR antag: inactive[7.67 µM]

How did COc1nc(-c2cccs2)cc(-c2ccc(C)cc2)c1C#N do in these assays?
IL2 activator: inactive; ClpP mod: 4µM; PKM2 act: inactive; NPSR antag: inconclusive

Results for Cc1cc(N)c2ccccc2[n+]1CCCCCCCCCCCCCC[n+]1c(C)cc(N)c2ccccc21 ?
NPSR antag: 15.8µM

How did CCOc1ccc(NC(=O)CN(C)C(=O)c2cc(C)nc3ccccc23)cc1OCC do in these assays?
IL2 activator: inactive; ClpP mod: inactive

What do the screens show for `O=S(=O)(c1ccc(F)c(F)c1)N1CCN(Cc2ccc3c(c2)OCO3)CC1`?
IL2 activator: inactive; ClpP mod: inactive; PKM2 act: inactive; NPSR antag: inactive

How did O=c1c2ccccc2nc2n1CCCN2 do in these assays?
IL2 activator: inactive; PKM2 act: inactive; NPSR antag: inactive

How did CC(=O)c1sc(NC(=O)c2ccc(Br)o2)nc1C do in these assays?
IL2 activator: inactive; ClpP mod: inactive; PKM2 act: inactive

Results for CCN1CCN(C(=O)c2ccc3nc(-c4ccccc4)c(-c4ccccc4)nc3c2)CC1 ?
IL2 activator: inactive; ClpP mod: 15.8µM; PKM2 act: inactive

What do the screens show for `COC(=O)C1C(=O)c2c([nH]c(C(=O)OCCOC(C)C)c2C)CC1C` (stereo unspecified)?
IL2 activator: inactive; ClpP mod: 32µM; PKM2 act: inactive; NPSR antag: inactive

How did O=C(COC(=O)CCc1nc2ccccc2s1)Nc1ncc(Cl)cc1Cl do in these assays?
IL2 activator: inactive; ClpP mod: inactive; PKM2 act: inactive; NPSR antag: inactive

Results for CCN(CC)C(=O)CSc1nnc(-c2cc(-c3ccc(Cl)cc3)nc3ccccc23)o1 ?
IL2 activator: inactive; ClpP mod: inactive; PKM2 act: inactive; NPSR antag: inactive

Results for O=C(c1ccccc1)n1ccc(-c2cnc(-c3ccccc3)s2)n1 ?
IL2 activator: inactive; ClpP mod: inactive; PKM2 act: inactive; NPSR antag: inactive

Results for CS(=O)(=O)c1sc2nc(-c3cccs3)cc(-c3ccccc3)c2c1N ?
IL2 activator: inactive; ClpP mod: inconclusive; PKM2 act: inactive; NPSR antag: 10µM

How did COc1ccc(C(CC(=O)Nc2ccc(C)c(C)c2)N2Cc3ccccc3C2=O)cc1OC (stereo unspecified) do in these assays?
ClpP mod: inactive

How did Cc1noc(C)c1COc1ccccc1C(=O)NC1CCC(C)CC1 (stereo unspecified) do in these assays?
IL2 activator: inactive; ClpP mod: inactive; PKM2 act: inactive

What do the screens show for `CN(C)/C=C(\C#N)C(=O)c1cccc(Oc2ccc(Br)cc2)c1`?
IL2 activator: inactive; ClpP mod: inactive; PKM2 act: inactive; NPSR antag: inconclusive

Results for Cc1ccc(-n2c(Cc3ccccc3)nnc2SCc2nc(-c3cccs3)no2)cc1 ?
ClpP mod: inactive

Results for COc1ccc(-c2c(C#N)c(N)nc3c2CCc2ccccc2-3)cc1OC ?
IL2 activator: inactive; ClpP mod: 13µM; PKM2 act: inactive; NPSR antag: inconclusive

How did CCOc1ncccc1C(=O)N1CCN(S(=O)(=O)c2ccc3c(c2)OCCO3)CC1 do in these assays?
IL2 activator: inactive; ClpP mod: inactive

What do the screens show for `O=C(Nc1ncc2c(n1)CC(c1ccco1)CC2=O)c1ccco1` (stereo unspecified)?
IL2 activator: inactive; PKM2 act: 28.2µM; NPSR antag: inactive
